Test results reported in the supplement of paper PMC5641865, “A screen for kinase inhibitors identifies antimicrobial imidazopyridine aminofurazans as specific inhibitors of the Listeria monocytogenes PASTA kinase PrkA” (The Journal of Biological Chemistry, 2017).
“And” between values parts separate entries of the source, which are not always exact repeats. Equal entries are not always repeated. Structures can show the parent of a compound that is named as a salt. ± gives the standard deviation of the averaged measurements.

These compounds were tested on Listeria monocytogenes 10403S (assay: growth inhibition relative to ceftriaxone-alone control; higher = stronger potentiation of ceftriaxone growth inhibition). Conditions: 10 µM; ceftriaxone 1 ug/ml; 12 h.
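Further: End-point A600 read in BHI broth at 37 °C with 2% DMSO, inhibition computed as (1 − OD with compound plus ceftriaxone ÷ OD with ceftriaxone only) × 100.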

SMILES	growth inhibition
Cc1ccc(NC(=O)c2ccc(CN3CCN(C)CC3)cc2)cc1Nc1nc(-c2cccnc2)cs1 [Masitinib (AB1010)]	36.7 ± 26%
c1cncc(CN2CCC(n3ncc4c(N5CCOCC5)nc(-c5ccc6[nH]ccc6c5)nc43)CC2)c1	37.1 ± 17%
CCn1c(-c2nonc2N)nc2c(C#CC(C)(C)O)ncc(OCC3CCNCC3)c21	29.8 ± 9.6%
CCOc1cc2ncc(C#N)c(Nc3ccc(OCc4ccccn4)c(Cl)c3)c2cc1NC(=O)/C=C/CN(C)C [Neratinib (HKI-272)]	12.3 ± 9.7%
Cc1nnc(-c2ccc(C)c(-c3ccc(C(=O)Nc4cccc(C#N)c4)cc3)c2)o1	6.6 ± 12%
C[C@@H]1CCN(C(=O)CC#N)C[C@@H]1N(C)c1ncnc2[nH]ccc12	11.4% and 15.6%
CNC(=O)c1cc(Oc2ccc(NC(=O)Nc3cc(C(C)(C)C)nn3-c3ccc4ncccc4c3)c(F)c2)ccn1 [DCC-2036 (Rebastinib)]	21 ± 0.51%
CCCNc1cccc(-n2ncc3c(N/N=C/c4ccncc4)ncnc32)c1	-6.32 ± 14%
CC1=C(C(=O)Nc2ccc3[nH]ncc3c2)C(c2ccc(F)cc2)N=C(c2ccc(C(F)(F)F)nc2)N1 (stereo not drawn)	4.07 ± 7.3%
Cc1ccc(NC(=O)c2ccc(CN3CCN(C)CC3)cc2)cc1Nc1nccc(-c2cccnc2)n1 [Imatinib Mesylate]	29.9 ± 17%
Cn1c(-c2nonc2N)nc2cnccc21	-5.76 ± 4.5%
CNC(=O)c1ccc(C)c(-n2c(C)cc(OCc3ccc(F)cc3F)c(Br)c2=O)c1	35.2 ± 11%
Cc1cccc(Nc2ncc(-c3ccccc3)o2)c1	-0.369 ± 0.46%
COc1ccc2cc(-c3c(-c4ccncc4)nc(-c4ccc([S+](C)[O-])cc4C)n3C)ccc2c1 (stereo not drawn)	17.6 ± 9%
CCn1c(-c2nonc2N)nc2cncc(C(=O)NCCNC)c21	-6.44 ± 0.39%
CN(C[C@@H]1COCCO1)S(=O)(=O)Nc1ccc2ccc3ncc(-c4cnn(C)c4)cc3c(=O)c2c1	-22.01 ± 0.12%
COc1cc(Nc2nccc(Nc3ccc4c(C)n[nH]c4c3)n2)cc(OC)c1OC	-7.71 ± 14%
Cc1nc(-c2ccccc2)n2nc(NCCCN3CCOCC3)ncc12	0.025 ± 1.1%
N#CCNC(=O)c1ccc(-c2ccnc(Nc3ccc(N4CCOCC4)cc3)n2)cc1	33 ± 13%

SMILES	growth inhibition
COc1cc2ncn(-c3cc(OCc4cccs4)c(C(N)=O)s3)c2cc1OC	-10.4 ± 16%
COc1cc(/C=N/Nc2ncnc3c2cnn3C(C)C)ccc1O	-1.18 ± 2.2%
O=c1sn(-c2cccc3ccccc23)c(=O)n1Cc1ccccc1 [Tideglusib]	89.5 ± 12%
CCS(=O)(=O)c1ccc(OC)c(Nc2ncc(-c3cccc(C(C)=O)c3)o2)c1	7.79 ± 2.2%
COc1cc(Nc2ncc3c(n2)-c2ccc(Cl)cc2C(c2c(F)cccc2OC)=NC3)ccc1C(=O)O	43 ± 37%
C#Cc1cccc(Nc2ncnc3ccc(OCCCCNCCS(C)(=O)=O)cc23)c1	-12 ± 5.6%
N#Cc1ccc(Oc2nccc(-c3c(-c4ccc(F)cc4)ncn3C3CCNCC3)n2)cc1	-15.2 ± 18%
CN1CCC(n2cnc(-c3ccc(F)cc3)c2-c2ccnc(N)n2)CC1	-0.672 ± 2%
O=C1NC(=O)C(c2cccc(Cl)c2)=C1Nc1ccc(Cl)c(C(=O)O)c1	9.83 ± 0.41%
CC1=C(C(=O)Nc2cc(Cl)c3[nH]ncc3c2)C(c2ccc(C(F)(F)F)cc2)CC(=O)N1 (stereo not drawn)	-4.67 ± 5.5%
Cc1cc(CN2CCN(c3c(Br)cnc4nc(-c5ccc(N6CCN(C)CC6)cc5)[nH]c34)CC2)no1	40.4 ± 40%
CO[C@H]1C[C@@H]2CC[C@@H](C)[C@@](O)(O2)C(=O)C(=O)N2CCCC[C@H]2C(=O)O[C@H]([C@H](C)C[C@@H]2CC[C@@H](OCCO)[C@H](OC)C2)CC(=O)[C@H](C)/C=C(\C)[C@@H](O)[C@@H](OC)C(=O)[C@H](C)C[C@H](C)/C=C/C=C/C=C/1C [Everolimus (RAD001)]	27.5 ± 19%
COc1cc2c(cc1Nc1nc(N3CCc4ccccc43)c3cc[nH]c3n1)N(C(=O)CN(C)C)CC2	7.28 ± 0.39%
CNC(=O)CN1CCC(Oc2cc3c(Nc4cccc(Cl)c4F)ncnc3cc2OC)CC1	0.347 ± 1.9%
OCc1ccc(-c2nc(-c3ccc4c(c3)OCO4)c(-c3ccccn3)[nH]2)cc1	7.68 ± 2.9%
N#CC[C@H](C1CCCC1)n1cc(-c2ncnc3[nH]ccc23)cn1	10.6 ± 1.1%
c1cnn2ncc(-c3ccnc(NCCCN4CCOCC4)n3)c2c1	-2.97 ± 0.54%
NCc1ccc(-n2c(-c3nonc3N)nc3cnccc32)cc1	-4.5 ± 3.6%
N#CC1(c2ccc(NC(=O)c3cccnc3NCc3ccncc3)cc2)CCCC1 [Apatinib (YN968D1)]	12.7 ± 6.2%
